Publication PMC4552634, “A New Set of Chemical Starting Points with Plasmodium falciparum Transmission-Blocking Potential for Antimalarial Drug Discovery” (PLoS ONE, 2015)
Read-outs that look alike come from different tables or passages of the source. Hit rate of the full screen: of about 13,000 compounds, about 3,200 (25%) showed an effect of 50% or more. Some of the results follow.

System: P. falciparum stage V gametocytes
Parameters: BacTiter-Glo ATP luminescence viability of purified stage V gametocytes in 384-well plates, per cent inhibition versus DMSO
Conditions: 48 h, 5 µM, inhibitor

Row | Compound | % Inhibition [%] | % Inhibition (% Inhibition) [%]
1 | COc1cccc(C(=O)NCCc2cccc(Cl)c2)c1OCc1ccccc1 [TCMDC-141235] | -13.17 | 
2 | O=C(Nc1ccc(Cl)cc1)c1cc(Cl)ccc1NC(=O)C1CCc2ccccc2O1 (stereo not drawn) [TCMDC-136640] | -15.02 | 
3 | Cc1cc(=O)c(-c2cccc(Oc3ccc(Cl)cc3)c2)c(C)[nH]1 [TCMDC-137415] | 52.21 | 
4 | Cc1ccc(C(C)C)cc1CON1C(N)=NC(N)=NC1(C)C [TCMDC-131323] | 26.53 | 
5 | CCN1CCC(N(Cc2ccc(-c3ccc(C(F)(F)F)cc3)cc2)C(=O)Cn2c(CCc3cccc(F)c3F)cc(=O)c3c2CCCC3)CC1 [TCMDC-141326] | 67.51 | 
6 | COc1ccc(Cn2c(SCc3ccc(C)cc3)nc3cc(OC)c(OC)cc3c2=N)cc1Cl [TCMDC-125587] | 96.33 | 
7 | COc1ccccc1-c1sccc1C(=O)NC1(c2cc(Cl)cc(Cl)c2)CCCC1 [TCMDC-136461] | -44 | 
8 | CC(C)CN1C(=O)c2ccccc2C(C(=O)Nc2cccc(C#N)c2)C1c1cccs1 (stereo not drawn) [TCMDC-124758] | 44.13 | 
9 | Cc1cccc(CC2CC(=O)N(c3ccc([N+](=O)[O-])cc3)C2=O)c1 (stereo not drawn) [TCMDC-125732] | -3.627 | 
10 | CC1CN(c2cccc3c2nc(-c2cncc(C#N)c2)n3CCNCc2ccccc2)CC(C)O1 (stereo not drawn) [TCMDC-133411] | 66.36 | 
11 | CC(=O)Nc1ccc(C(=O)Nc2cccc(-c3ccc(-c4nc5cc(C(F)(F)F)ccc5[nH]4)s3)c2)cn1 [TCMDC-136825] | 32.63 | 
12 | CCNc1cc(C)nc(Nc2ccc(NC(=O)c3cccs3)cc2)n1 [TCMDC-124981] | -23.08 | 
13 | COc1cc(-c2ccccc2)ccc1C(=O)Nc1ccc2c(c1)N(C)CCC2 [TCMDC-141219] | -85.17 | 
14 | CC(CCON1C(N)=NC(N)=NC1(C)C)c1ccc(Cl)c(Cl)c1 (stereo not drawn) [TCMDC-123922] | 56.56 | 
15 | O=C(Nc1ccc2c(c1)CCC2)c1cccc(CN2CCCN(Cc3cccc(O)c3)CC2)c1 [TCMDC-135957] | 14.29 | 
16 | CSc1ccc(CN2CCC(NC(=O)c3ccc(-c4cccc(C(F)(F)F)c4)s3)CC2)cc1 [TCMDC-134340] | 5.591 | 
17 | O=c1[nH]c(NCCCCCN2CCC(c3c[nH]c4ccccc34)CC2)ncc1Cc1ccc(Cl)c(Cl)c1 [TCMDC-139189] | 16.9 | 
18 | Cc1cc(Nc2ccc(OCc3ccccc3Cl)cc2)c2cc(Cl)ccc2n1 [TCMDC-123799] | -30.43 | 
19 | CC(CN(C)C)C(=O)Nc1ccc(-c2ccc(-c3nc4ccccc4[nH]3)cc2)cc1 (stereo not drawn) [TCMDC-137108] | 88.79 | 
20 | O=C(c1cc2nc3c(c(C(F)(F)F)n2n1)CCc1ccccc1-3)N1CCN2CCCC2C1 (stereo not drawn) [TCMDC-123850] | 0.1952 | 
21 | COC(=O)c1ccc(NC(=O)Nc2ccc(Cn3ncc(N4CCCNCC4)c(Cl)c3=O)cc2)cc1 [TCMDC-133315] | -30.5 | 
22 | CC(=O)N1CCN(c2ccc(NC(=O)c3oc(-c4ccccc4)nc3C(F)(F)F)cn2)CC1 [TCMDC-135142] | -12.47 | 
23 | NCc1ccc(CNCc2cccc(-c3ccc(-c4nc5ccccc5[nH]4)cc3)c2)cc1 [TCMDC-132815] | 106.4 | 
24 | CCNc1cc(C(=O)N[C@@H](Cc2ccccc2)[C@H](O)CNC(C)(C)CSCC(C)C)cc(N2CCCC2=O)c1 [TCMDC-134311] | 69.93 | 

Row | Compound | % Inhibition [%] | % Inhibition (% Inhibition) [%]
25 | CCN(CC)CCCN1CCN(C(=O)c2cccc(-c3noc(C(F)(F)F)n3)c2)CC1 [TCMDC-132421] | -5.247 | 
26 | Cc1cc(C(=O)NCc2ccc(-c3c(C)noc3C)cc2)n(-c2ccccc2)n1 [TCMDC-133780] | 16.41 | 
27 | CN1CCN(c2ccnc3ccc(NC(=O)Nc4ccc(Br)cc4)cc23)CC1 [TCMDC-139324] | -20.3 | 
28 | CN1CCN(Cc2cccc(Nc3nccc(Nc4ccc(Oc5ccccc5)cc4)n3)c2)CC1 [TCMDC-138614] | -13.87 | 
29 | Cc1cccc2nc(-c3cccc(-c4cccc(C(=O)N5CCCCC5CN5CCC(O)C5)c4)c3)[nH]c12 (stereo not drawn) [TCMDC-132347] | 6.025 | 
30 | O=C(Nc1ccc2c(c1)CCNCC2)Nc1ccc2ccccc2c1 [TCMDC-133733] | -8.361 | 
31 | CC[C@H]1CN2CC[C@@H]1C[C@H]2[C@H](O)c1cc(N2CCC(N3CCCCC3)CC2)nc2ccc(OC)cc12 [TCMDC-141442] | 105.7 | 
32 | CCOC(=O)c1nc2ccc(SC3CCCCC3)cn2c1Br [TCMDC-138030] | 0.4377 | 
33 | FC(F)(F)c1ccc2[nH]c(-c3ccc(-c4cccc(CNCCN5CCNCC5)c4)cc3)nc2c1 [TCMDC-132864] | 103.8 | 
34 | CCn1c2ccccc2c2cc(Cc3cnc(N)nc3N)ccc21 [TCMDC-131929] | 0.5194 | 
35 | COc1ccc2c(c1)CC(CNC[C@H](O)c1cccc(Cl)c1)CC2 (stereo partly drawn) [TCMDC-131994] | -12.5 | 
36 | Cc1cc(C(F)(F)F)n2nc(C(=O)N(Cc3cncn3Cc3cccc(F)c3)CC3CC3)cc2n1 [TCMDC-132460] | 0.2406 | 
37 | N#CC(c1ccc(Br)cc1)c1ccc2c(C(F)(F)F)cc(C(F)(F)F)nc2n1 (stereo not drawn) [TCMDC-123754] | 9.304 | 
38 | COC(=O)c1cc(OC)c(OC)cc1NC(=O)NC12CC3CC(CC(C3)C1)C2 [TCMDC-124384] | -44.27 | 
39 | O=C(Nc1ccc(C(=O)Nc2cccc(C3=NCCN3)c2)cc1)Nc1ccc(C2=NCCN2)cc1 [TCMDC-137196] | -21.25 | 
40 | O=C(c1cc(-c2cccs2)[nH]n1)N1CCN(S(=O)(=O)c2ccc(Br)cc2)CC1 [TCMDC-124703] | 15.64 | 
41 | COc1ccc(NC(=O)[C@H](Cc2ccccc2)Nc2cc(C)nc(NCCc3cccs3)n2)cc1 [TCMDC-134873] | 39.58 | 
42 | O=C(Cc1ccccc1)NC(c1ccco1)c1cc(Cl)c2cccnc2c1O (stereo not drawn) [TCMDC-125561] | -24.24 | 
43 | N#Cc1ccc2c(c1)CN(CC[C@H]1CC[C@H](NC(=O)/C=C/c3c[nH]c4ccccc34)CC1)CC2 [TCMDC-139133] |  | 11.83
44 | O=C(/C=C/c1ccc(Cl)c(Cl)c1)NCCCCCN1CCCC(CNC(=O)Nc2ccc(Oc3ccccc3)cc2)C1 (stereo not drawn) [TCMDC-139522] | 54.61 | 
45 | O=S(=O)(NCCN1CCCC1)c1cccc(-c2cccc(CNCc3ccc(F)cc3)c2)c1 [TCMDC-132276] | 98.39 | 
46 | CCNc1cc(C(=O)N[C@@H](Cc2ccccc2)[C@H](O)CNC2CCCC2)cc(N2CCCC2=O)c1 [TCMDC-138844] | 16.89 | 
47 | CN1CCC(C(=O)N(Cc2ccc(-c3ccc(CNCCc4ccc(S(C)(=O)=O)cc4)cn3)cc2)Cc2cccc(F)c2)CC1 [TCMDC-141507] | 85.53 | 
48 | CN(Cc1cc(C(F)(F)F)cc(C(F)(F)F)c1)C(=O)C1CNCC1c1ccc(F)cc1 (stereo not drawn) [TCMDC-137553] | 10.31 | 

Row | Compound | % Inhibition [%] | % Inhibition (% Inhibition) [%]
49 | CS(=O)(=O)Cc1cccc(Nc2ncc(Cl)c(Nc3cccnc3C(N)=O)n2)c1 [TCMDC-134166] | -54.44 | 
50 | COc1cccc2cc(C(=O)N[C@@H](CC(C)C)C(=O)N[C@H](/C=N/NC(=O)OC(C)(C)C)CC(=O)OC(C)(C)C)oc12 [TCMDC-136085] | 28.48 | 
51 | CCOc1ccc(OCC(=O)Nc2nc(-c3ccc(OC)cc3)c(C)s2)cc1 [TCMDC-124322] | 37.56 | 
52 | CCN(CC)c1ccc2nc(N)nc(N)c2c1Cl [TCMDC-137857] | -7.537 | 
53 | CCNc1cc(C(=O)N[C@@H](Cc2ccccc2)[C@H](O)CN[C@H](C)C(C)(C)C)cc(N2CCCCS2(=O)=O)c1 [TCMDC-135194] | 4.242 | 
54 | O=c1cc(NCC2(CNCc3cn(Cc4ccccc4)c4ccccc34)CCCCC2)[nH]c2ccccc12 [TCMDC-140540] | -59.9 | 
55 | COc1ccc2nccc([C@@H](O)CN3CCC(NCc4ccc5cccc(O)c5n4)CC3)c2c1 [TCMDC-140715] | -19.01 | 
56 | CCC[C@@H]([C@@H](CC(C)C)C(=O)N[C@@H](CCCCNC(=O)c1ccccn1)C(=O)Nc1nccs1)N(O)C=O [TCMDC-137550] | 43.83 | 
57 | CC[C@H](C)CNC(=O)c1cncc(-c2ccc(CNC3Cc4ccccc4C3)cc2)c1 [TCMDC-134240] | -0.9583 | 
58 | COC(=O)CN(C(=O)/C=C/c1ccc(Cl)c(Cl)c1)C1CCC(CN2CCC(c3c[nH]c4ccccc34)CC2)CC1 (stereo not drawn) [TCMDC-140320] | 0.7085 | 
59 | O=C(/C=C/c1cc([N+](=O)[O-])ccc1Cl)NC1CCC(CN2CCC(c3c[nH]c4ccccc34)CC2)CC1 (stereo not drawn) [TCMDC-139907] | -55.07 | 
60 | COc1cc(Cc2cnc(N)nc2N)cc(OCCCC#N)c1OC [TCMDC-138040] | -4.212 | 
61 | CC(C)Sc1nc2c(c(=O)n1Cc1ccco1)C1(CCCCC1)Cc1ccccc1-2 [TCMDC-125100] | 0.5988 | 
62 | CC(C)(CNC(=O)/C=C/c1ccc(Cl)c(Cl)c1)CNc1cc(=O)c2ccccc2[nH]1 [TCMDC-139404] | -42.09 | 
63 | O=C(NCCCCN1CCC(c2ccc3c(c2OCC2CC2)CCCC3)CC1)c1ccc(NC(=O)c2ccc(Cl)cc2)cc1 [TCMDC-138584] | 71.88 | 
64 | Cc1cc(C(=O)NCc2ccc(-c3c(C)noc3C)cc2)n(-c2ccc(Cl)cc2)n1 [TCMDC-133781] | 35.85 | 
65 | COc1ccc(CNC2CCN(c3ccc(NC(=O)c4cccc(Cl)c4)cc3)CC2)cc1OC [TCMDC-124658] | -12.9 | 
66 | COc1ccc(CNCC2CCC(CNCCc3ccccc3)CC2)cc1Cl (stereo not drawn) [TCMDC-140364] | -22.08 | 
67 | CNC(=O)c1ccccc1Nc1nc(Nc2ccc(C(=O)O)cc2)ncc1Cl [TCMDC-133803] | -5.909 | 
68 | CC(C)c1ccc(CN2CCCCC(NC(=O)c3cc(-c4cccc(F)c4)cs3)C2)cc1 (stereo not drawn) [TCMDC-134463] | -60.78 | 
69 | CCN(CC)/C(=N/C(=N)NCc1ccc(Cl)cc1Cl)NCCCCCCN/C(=N\C(=N)NCc1ccc(Cl)cc1Cl)N(CC)CC [TCMDC-131819] | 120 | 
70 | Cn1cncc1-c1ccc2ncnc(Nc3ccc(OCc4ccccc4)cc3)c2c1 [TCMDC-137504] | -32.31 | 
71 | O=C(Nc1ccccc1Br)c1cn(-c2ccccc2)nc1-c1cccc([N+](=O)[O-])c1 [TCMDC-124624] | 18.14 | 
72 | O=C(Nc1ccsc1)Nc1cccc(-c2cccc(-c3nc4ccccc4[nH]3)c2)c1 [TCMDC-133212] | -2.113 | 
